Source: PubChem (Broad Institute)
esBAF inh = Bmi1 luciferase reporter increase in mESCs, primary screen, esBAF inhibitor project, mouse ES cells, Bmi1 luciferase knock-in, single point. 24 h; 100% = twice the neutral-well signal. reporter increase, % at 12.5 µM. hit rate 2% among 350,000; in the data active = activation above about 40%; inconclusive = no clear call, values can overlap the other calls;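 also: 0% = median of the plate's neutral control wells and 100% = double that signal; a rise in the Bmi1 reporter signal indicates esBAF inhibition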
miR122 inh = miR-122 Renilla sensor signal increase in Huh7, primary screen, miR-122 inhibitor project, cell-based, single point, plate reader | Huh7 miR-122 Renilla luciferase sensor, 48 h; neutral wells = 0, positive control = 100 | activation (reporter increase), % at 12.5 µM | hit rate 0.3% among 340,000 | AID 602342, 2012;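 active = mean replicate activation score at least 90 and every replicate individually at or above 90; inconclusive = only one of the two criteria met; inactive = neither criterion met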;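 also: higher luciferase means less miR-122 activity so hits act as miR-122 inhibitors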
MITF act = activators of MITF-driven TRPM1 promoter reporter, primary screen, cell-based, SK-MEL-5, luciferase, single point; SK-MEL-5 TRPM1-promoter luciferase, 24 h; % of positive control, neutral wells = 0; activation, % at 12.5 µM; hit rate 0.75% among 300,000; AID 588334, 2011;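 active = mean activation of at least 80% with every replicate also reaching 80%; inconclusive = mean reaches 80% but some replicate falls short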;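 also: 0% = neutral control wells and 100% = parthenolide positive control wells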
Wnt act = Wnt/beta-catenin pathway activators, primary screen, cell-based, plate reader, single point; Wnt/beta-catenin reporter cell assay, activator; hit rate 1.2% among 300,000; activation, % at 9.35 µM; in the data active = activation above about 30%, passing the limit was not always enough; inconclusive = no clear call, values can overlap the other calls;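 also: 0% = neutral control wells and 100% = positive control wells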
Env fusion inh = inhibitors of HIV-1 Env-driven cell-cell fusion, primary screen, HeLa-JRFL effector, CEM21 target cells, luciferase; AID 651610, 2012; hit rate 1.1% among 360,000; inhibition, % at 12.3 µM;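 active = mean replicate inhibition score of at least 50 and every replicate individually at or above 50; inconclusive = only one of the two criteria met; inactive = mean below 50 and not all replicates reaching 50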;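 also: 0% = plate neutral controls and 100% = maraviroc near 300 nM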
Numbers without * were called inactive; ? = inconclusive; . = no result given; [ ] = another dose, or the depositor's remark. Compounds with a hit are over-represented: about 3.4% of the library has one in this group of screens.

SMILES	esBAF inh	miR122 inh	MITF act	Wnt act	Env fusion inh
C/C=C/c1ccc2c(c1)O[C@H](CN(C)C(=O)Cc1ccccc1)[C@@H](C)CN([C@@H](C)CO)S2(=O)=O	2	0[16.7 µM]	.	.	?
CCN(CC)c1ccc(NC(=O)C2CC3CCC2C3)cc1 (centres undefined)	48*	.	58	.	.
C=CCNC(=O)/C(=C/c1cn(-c2ccccc2)nc1-c1cccc([N+](=O)[O-])c1)NC(=O)c1ccccc1	.	.	-10	.	-18
Nc1n[nH]c(N)c1N=Nc1cccc(F)c1	30	-6	33	.	1
Cc1cccc(-n2c(SCC(=O)NCc3ccc4c(c3)OCO4)nc3ccccc3c2=O)c1	.	.	4	1	39
CN(CCO)C(=O)c1ccc(-c2nn(C)c(=O)c3ccccc23)cc1	.	.	-14	34*	6
Cc1ccc(S(=O)(=O)Nc2ccc3c(c2)CC(=O)N([C@H](C)CO)C[C@H](C)[C@H](CN(C)S(=O)(=O)c2ccccc2)O3)cc1	-7	5[16.7 µM]	.	.	80*[16.7 µM]
c1ccc(-c2ccccc2-c2nc(-c3cccnc3)no2)cc1	-2	0	4	.	.
COC(=O)c1sccc1NC(=O)c1ccc(C)cc1	4	5	-12	6	1
COc1cc2cc(C(c3nnnn3C(C)(C)C)N3CCc4ccccc4C3)c(=O)[nH]c2cc1OC (centres undefined)	-2	-1	-14	34*	-78
CCC(=O)Nc1ccc2c(c1)nc(CCNC(=O)c1ccco1)n2C	-2	-24	0	-1	7
CC(C)(C)c1ccc(-c2noc(CCC(N)=O)n2)cc1	-79	-10	.	.	100*
O=C(Nc1ccc(-c2nc3ccccc3[nH]2)cc1)c1ccc2c(c1)OCO2	45*	-1	-41	-13	.
O=C(NNC(=O)C12CC3CC(CC(C3)C1)C2)c1cccc(O)c1	14	.	-6	0	-43
O=C1SC(SC(=Nc2ccccc2)Nc2ccccc2)C(=O)N1c1ccccc1 (centres undefined)	.	-1	36	48*	-6
Fc1cccc(CSc2ccc(-c3ccco3)nn2)c1	66*	-2	38	30*	-121
CCOC(=O)[C@]12CCCC=C1N(Cc1ccccc1)C(=O)[C@H](CC(=O)NCc1ccc(OC)c(OC)c1)C2	.	.	.	-3	0
COC(=O)c1sc(NC(=O)c2ccc(C)o2)nc1C	.	.	49	26	-47
CSc1ccccc1C(=O)N1CCc2ccc(NC(=O)c3ccccn3)cc2C1	46*	-1	.	0	-82
C[C@H](CO)N1C[C@H](C)[C@H](CN(C)Cc2cncnc2)Oc2cc(-c3cccnc3)ccc2S1(=O)=O	-2	7[16.7 µM]	.	.	-23[16.7 µM]
CNC[C@H]1Oc2ccc(NC(=O)Nc3ccc(C(F)(F)F)cc3)cc2CC(=O)N([C@H](C)CO)C[C@@H]1C	-4	4[16.7 µM]	.	.	-2[16.7 µM]
COc1ccc(-c2nc(C3CCCCC3)no2)cc1OC	60*	-4	106*	-2	.
CCN(CC(=O)Nc1ccc(NC(C)=O)cc1)C(=O)c1ccc(COc2ccc(C(C)(C)C)cc2)cc1	16	-4	-10	-2	11
CCOC(=O)c1ccc(-c2nnc(-c3ccc(Cl)cc3Cl)o2)cc1	45*	-5	87*	.	-182
Cc1ccccc1[C@H](NC1c2ccccc2C=Cc2ccccc21)P(=O)(c1ccccc1)c1ccccc1	.	.	.	-14	86*
SMILES	esBAF inh	miR122 inh	MITF act	Wnt act	Env fusion inh
[N-]=[N+]=NCc1ccccc1C[C@]1(C(=O)N2CCCCC2)N=C(c2ccc(OCCCO)cc2)O[C@H]1c1ccccc1	.	.	.	.	68*[16.7 µM]
O=C(Cc1ccc2c(c1)OCCO2)c1c(O)cc(O)cc1O	55*	-4	39	8	.
O=C(Cc1ccccc1)NC(=S)Nc1ccc2oc(-c3ccccc3)nc2c1	.	.	.	9	15
CCOc1ccc(S(=O)(=O)Nc2cc(C)ccn2)c2ccccc12	-2	237*	.	.	-3
O=C(N[C@H]1CC[C@H](CC(=O)N2CCOCC2)O[C@H]1CO)c1ccc2c(c1)OCO2	-3	.	.	.	-2[16.7 µM]
Cc1ccc(C)c(OCC(=O)O/N=C(\N)c2ccccn2)c1	72*	-1	96*	45*	-145
COc1ccc(NS(=O)(=O)c2cccs2)cn1	-2	-1	-4	-2	-10
